Screening results (PubChem)
ELG1 DNA repair: blocks ELG1-dependent DNA repair in HEK293T cells | HEK293T ELG1-luciferase reporter, luminescence, 16 h; DNA damage induced by 5-fluorouridine | Potency, µM (top dose mostly 46.1 µM), for inactives: top-dose activity change, negative = inhibition, most hits filed as inhibitors | 330,000 compounds, 2.3% hits; also: % is scaled to controls: 0 for no effect and ±100 for the full control effect; nearly all actives have a fitted effect of over 55% in size
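5-Fluorouridine DNA damage + compound/DMSO, 2,000 cells/well, 16 h, 37 °C/5% CO2. ONE-Glo, 30 min RT, luminescence. Readout = decrease in reporter signal.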
Rab9 promoter act: Rab9 promoter activation; Potency, µM (titrated, usually from 9.22 µM), for inactives: at the top dose activation, negative = inhibition, usual class: activators; 320,000 compounds, 2.8% hits; Huh7 Rab9 promoter-luciferase reporter, luminescence, 24 h; AID 485297; also: % of control where 0% means no effect; nearly all actives have a fitted effect of over 60% in size
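Huh7 cells stably carrying Rab9 promoter–luciferase reporter, plated 1500 cells/well, compound added after 2 h and incubated 24 h at 37 °C; luciferase luminescence then read after 10 min with detection reagent.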
FLuc counter: inhibits or activates purified firefly luciferase, miR-21 counter-screen; P08659; purified FLuc, Km substrates, luminescence inhibition; Potency, µM (titrated, usually from 57.5 µM), without a hit: at the top dose activity change, negative = inhibition, most hits filed as inhibitors; 360,000 compounds, 6.9% hits;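 also: plate controls were vehicle for no effect and reference inhibitor for full effect; nearly all actives have a fitted effect of over 55% in size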
Target sequence (P08659 whole entry, looked up): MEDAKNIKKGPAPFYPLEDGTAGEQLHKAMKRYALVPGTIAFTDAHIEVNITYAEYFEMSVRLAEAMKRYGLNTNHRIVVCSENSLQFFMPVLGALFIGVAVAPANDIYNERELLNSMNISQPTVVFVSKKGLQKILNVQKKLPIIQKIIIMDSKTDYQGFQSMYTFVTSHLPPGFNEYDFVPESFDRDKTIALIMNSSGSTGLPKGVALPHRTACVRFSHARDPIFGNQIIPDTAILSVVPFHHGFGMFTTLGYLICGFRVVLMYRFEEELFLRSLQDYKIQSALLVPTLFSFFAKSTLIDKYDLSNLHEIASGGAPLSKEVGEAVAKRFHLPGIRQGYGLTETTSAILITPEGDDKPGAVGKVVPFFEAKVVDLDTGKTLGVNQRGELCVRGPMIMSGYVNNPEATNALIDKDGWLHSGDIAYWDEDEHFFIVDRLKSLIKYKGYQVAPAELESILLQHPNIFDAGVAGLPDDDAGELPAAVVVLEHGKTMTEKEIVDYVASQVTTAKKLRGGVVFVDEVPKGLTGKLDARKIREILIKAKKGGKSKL
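Purified P. pyralis luciferase (10nM final) with 10uM D-luciferin and 10uM ATP (Km levels) in 50mM Tris acetate pH 7.5, 10mM Mg acetate, 0.01% Tween-20, 0.05% BSA; qHTS 6-point titration, ~60 µM downward; luminescence read.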
SMN2 splice up: enhancers of SMN2 splice variant expression. HEK293 SMN2-luciferase splicing reporter, luminescence, 30-36 h. Potency, µM (series often up to 46.1 µM), for inactives: top-dose activity change, positive = activation, hits mostly activators. 210,000 compounds, 2.8% hits; also: % of control where 0% means no effect; nearly all actives have a fitted effect of over 55% in size
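qHTS luciferase splicing reporter: luminescence rises when SMN2 exon 7 is included in transfected HEK293 cells. Compound exposure lasted 30-36 h at 37C, with 4.5 mM final sodium butyrate as control, followed by a ONE-Glo read.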
NPC1 promoter act: activators of NPC1 promoter | Huh7 NPC1 promoter luciferase reporter, 24 h | Potency, µM (doses to about 9.22 µM), for the others: at the highest dose activation, most hits filed as activators | 320,000 compounds, 2.4% hits; also: % of control where 0% means no effect; nearly all actives have a fitted effect of over 60% in size
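Compounds in DMSO were transferred onto Huh7 NPC1-luciferase reporter cells pre-incubated 2 h; after 24 h at 37 °C, Amplite reagent was dispensed and luminescence recorded 10 min later.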
ELG1 genotoxic: genotoxicity induction in ELG1-luciferase HEK293T cells; HEK293T ELG1-luciferase reporter, luminescence, 16 h; Potency, µM (top dose mostly 46 µM), for inactives: at the top dose activity change, positive = activation, usual class: activators; 330,000 compounds, 1.3% hits; AID 504466; also: % of control where 0% means no effect; nearly all actives have a fitted effect of over 60% in size
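ELG1-luciferase HEK293T cells, 2,000/well; compound pinned in; 16 hr, 37 °C, 5% CO2; ONE-Glo, 30 min RT; luminescence on CCD imager.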
The depositor's hits bear a star; u = inconclusive; x = no result shown; [ ] = dose if it differs, or a comment. Only some compounds are listed: those with a hit (about 9.2% of all), similar ones and a draw of the others. Calls follow the shape of the dose curve; as a rule, active = well fitted curve in the direction sought with a large enough effect; inconclusive = small, poorly fitted or top-dose-only effect, or another doubt; inactive = no such curve, though single readings can be large; an effect the other way counts as inactive or inconclusive. Potency is read from the fitted curve at half-maximal effect.

SMILES | ELG1 DNA repair | Rab9 promoter act | FLuc counter | SMN2 splice up | NPC1 promoter act | ELG1 genotoxic
CC1=C(c2ccc(C)cc2)S(=O)(=O)N(Cc2ccc(C(=O)NCc3cccc(C)c3)cc2)C1=O | x | x | 4.7% | x | x | x
Cc1ccc(NC(=O)c2cc(-c3cccc(O)c3)on2)cc1C | u | 6.6% | 9.53µM* | 1.6% | -7.3% | u
Cn1c(OCc2ccc3c(c2)OCO3)nc2c1c(=O)n(Cc1ccc(Cl)c(Cl)c1)c(=O)n2C | -2.8% | -2.8% | 8.8% | -39.2% | 0.5% | 0.9%
CCc1ccccc1NC(=O)N(C)CCc1c(C)nn(C)c1C | x | x | 1.5% | -3.5% | x | x
COc1ccc(CC(=O)Nc2ccc(/C(C)=N/NC(=O)c3ccc(OC)cc3OC)cc2)cc1 | -2.3% | 0.3% | 3.0% | x | 0.0% | 4.2%
COc1ccc(-c2ccc(SCC(=O)c3cccs3)nn2)cc1 | u | 27.1% | 10.7µM* | 12.6µM* | 12.3% | u
O=C(Nc1cccnc1)C1OCCc2ccccc21 (stereo not given) | 4.1% | 1.3% | 6.0% | 2.2% | 11.9% | -2.1%
COC(=O)c1cccc(NC(=O)C2COc3ccccc3O2)c1 (stereo not given) | u | u | 16.9µM* | 8.6% | u | 18.4µM*
CN(C)c1ccc(/C=N/NC(=O)c2ccc(CN3CCOCC3)cc2)cc1Br | u | -1.3% | 19µM* | -38.3% | -12.7% | -4.6%
Cc1ccc(Cl)cc1N1CCN(C(=O)c2ccc(CS(=O)Cc3ccc(Cl)cc3)o2)CC1 (stereo not given) | 0.4% | -6.8% | -0.8% | x | -4.6% | -5.4%
COc1ccc(NC(=O)c2ccc3c(c2)C(=O)N(CC2CCCO2)C3=O)cc1 (stereo not given) | 0.8% | -4.9% | u | x | -6.9% | -1.1%
COc1ccc(/C(N)=N/OC(=O)CSc2ccccc2)cc1OC | u | 17.5% | 23.9µM* | 12.3% | 27.4% | 18.4µM*
COc1ccc(Nc2nc(-c3cccs3)cs2)cc1 | u | 2µM* | 0.675µM* | 10µM* | 2.51µM* | 1.46µM*
CCOc1ccc(CCNC(=O)COC(=O)c2oc3ccccc3c2COC)cc1OCC | -27.2% | -0.7% | 0.4% | x | 0.1% | -0.8%
CC(=O)Oc1cccc(N2C(=O)C3C(C2=O)C2C=CC3C23CC3)c1 (stereo not given) | 2.7% | 4.5% | 2.8% | 14.2% | 0.3% | 2.3%
CCOc1ccc2ncc(S(=O)(=O)c3ccccc3)c(N3CCN(c4ccc(OC)cc4)CC3)c2c1 | 18.4µM* | -0.4% | -2.5% | -9.7% | 1.4% | -7.0%
CCN(C(=O)CSc1nc2ccccc2n1Cc1ccc(F)cc1Cl)c1ccccc1 | x | x | -0.1% | x | x | x
N#Cc1ccccc1OCC(=O)OCC(=O)c1ccc[nH]1 | 0.0% | -5.0% | -5.7% | x | -5.7% | -0.6%
Cc1ccn2c(Nc3ccc4c(c3)OCO4)c(-c3ccco3)nc2c1 | x | x | 6.01µM* | 15.0% | x | x
COc1ccc([C@H]2CC(=O)C=C(c3ccc(CNC(=O)OC(C)(C)C)cc3)C2)cc1 | u | -4.1% | -0.4% | x | -6.6% | -10.7%
CC(C)n1cc(NC(=O)c2cc(-c3ccccc3)on2)cn1 | u | -8.6% | 15.1µM* | 6.0% | -16.1% | 18.4µM*
Cc1ccc(C(=O)Nc2cccc(C(=O)O)c2)cc1 | u | u | 0.151µM* | 1µM* | u | u
O=C(COC(=O)c1ccc(O)cc1)Nc1cc(C(F)(F)F)ccc1Cl | -6.5% | -1.6% | 1.3% | 12.0% | -3.8% | -4.3%
O=c1oc2ccc3ccccc3c2cc1-c1nnc(Nc2ccccc2F)s1 | x | x | -1.5% | 0.9% | x | x
CCOc1ccc(NC(=O)COc2ccc(C(=O)NC(C)c3ccc(S(N)(=O)=O)cc3)cc2OC)cc1 (stereo not given) | -19.2% | -1.2% | -1.7% | x | -0.2% | -0.5%
SMILES | ELG1 DNA repair | Rab9 promoter act | FLuc counter | SMN2 splice up | NPC1 promoter act | ELG1 genotoxic
COc1ccc(C(=O)O/N=C(\N)c2ccc(Cl)cc2)cc1 | u | u | 2.39µM* | x | 3.16µM* | u
COc1cccc(NC(=O)COC(=O)c2ccccc2F)c1 | -2.6% | 1.3% | 12µM* | 10.0% | -0.8% | -1.1%
Cc1ccc(NC(=O)c2oc3ccc4c(c3c2C)C(=O)CC(C)(C)O4)c(C)c1 | x | x | 4.26µM* | x | x | x
Cc1ccn2c(=O)c(C(=O)NCCc3ccccc3)c(O)nc2c1 | x | x | 3.2% | 6.4% | x | x
COc1ccccc1-c1nc2c(c(SCC(=O)Nc3ccc(C)c(C)c3)n1)Cc1c(CO)cnc(C)c1O2 | x | x | -10.9% | x | x | x
COc1ccc(Nc2nc(CC(C)=O)ns2)cc1 | u | 3.16µM* | u | 14.1µM* | u | u
CCCn1c(O)c(N=Nc2ccc3ccccc3n2)c2ccccc21 | u | 0.708µM* | 8.49µM* | u | 1µM* | u
Cc1cccc(OCC(=O)N/N=C/c2cccn2C)c1 | 1.7% | -5.8% | -15.8% | x | -3.9% | 2.6%
Cc1ccc(S(=O)(=O)N2CCOCC2)cc1NC(=O)COc1cccc(Oc2ccccc2)c1 | u | 4.9% | -2.6% | x | 0.8% | -28.7%
CN1CCO[C@H](c2ccccc2)c2ccccc2C1 | x | x | x | -1.3%[20.6 µM] | x | x
COc1cccc(NC(=O)c2ccc3c(c2)CCCC3)c1 | u | 1.41µM* | 1.2µM* | x | 1.41µM* | 2.59µM*
O=C(CSc1ccc(-c2ccccc2)nn1)N1CCOCC1 | u | 17.7% | -17.3% | 6.31µM* | 17.4% | u
Cn1c(NCc2ccccc2O)nc2ccccc21 | u | 2.82µM* | 21.3µM* | u | 3.98µM* | u
CCn1c(O)c(/C=N/N=C/c2ccccc2)c2ccc(C3=NNC(=O)CC3)cc21 | 25.9µM* | -0.3% | -18.2% | -10.1% | -3.1% | -2.0%
CCOc1ccc(Oc2nc(NCC(C)C)nc(NC(C)(C)C)n2)nn1 | x | x | 4.5% | u | x | x
COc1ccccc1Nc1nc2nonc2[nH]c1=O | 7.1% | -9.6% | u | x | -2.9% | -2.6%
O=C(CC(SCCO)c1ccc2c(c1)OCO2)c1ccco1 (stereo not given) | 18.8% | u | 4.78µM* | -5.4% | u | u
COc1ccc(S(=O)(=O)N2CCC(C(=O)N(C)Cc3ccc(C)o3)CC2)cc1OC | 16.4µM* | 4.0% | -0.6% | x | -5.5% | 2.6%
O=C(NCc1ccco1)c1ccc(Cn2c(SCc3ccccc3F)nc3cccnc32)cc1 | x | x | 8.49µM* | x | x | x
O=C(N/N=C\c1cn(-c2ccccc2)nc1-c1ccccc1)c1ccc2c(c1)OCO2 | u | -0.8% | 4.78µM* | 19.5% | 5.1% | -0.4%
O=C(Nc1cccnc1)c1cc(-c2ccco2)on1 | -0.6% | 0.4% | 6.01µM* | -3.4% | -0.4% | 0.2%
